Test results reported in PubChem BioAssay.
Values without a mark were called inactive.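 The calls were made as follows, unless noted: active = inhibition over a set limit, the all-compound mean plus 3 SD, in both replicate runs; inconclusive = over that limit in just one replicate run; inactive = at or under that limit in both runs.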 Inconclusive results are not listed.

Assay: viability of PTEN-null HCT116 cells – cell-based, HCT116 clonal line, CellTiter-Glo, pilot screen (AID 824;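 active = viability at or below 27.92% in each of two runs, the all-compound median minus 4 SD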;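 also: 0% = 20 µM Hyamine control and 100% = vehicle cell control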)
Settings: HCT116 PTEN-deleted viability, 60 h, at 10 µM, stronger effect = lower value

| Structure (SMILES) | viability [%] |
| --- | --- |
| Cn1cc(SCC(=O)NCC2CCCO2)c2ccccc21 (stereo not given) | 93.2 |
| Cc1nnc(Sc2nc3c(c(=O)[nH]c(=O)n3C)n2Cc2ccccc2)s1 | 103 |
| O=C1CCCCCN1Cc1nnc(SCc2nc3ccccc3s2)n1-c1ccccn1 | 95 |
| CCCCC(CC)C(=O)NCCCN1CCN(CCCNC(=O)C(CC)CCCC)CC1 (stereo not given) | 90.6 |
| c1csc(Cc2nc(-c3ccc(-n4cccc4)cc3)no2)c1 | 93.8 |
| COCCNC(=O)c1cc(-c2ccc(Cl)c(Cl)c2)on1 | 87.8 |
| COc1ccc(-c2nn(-c3ccccc3)cc2C(=O)O)cc1 | 97 |
| Cc1cc(NC(=O)Nc2cccc3ccccc23)no1 | 89.1 |
| O=C(c1ccc2snnc2c1)N1CCCC1 | 94.2 |
| COc1ccccc1NC(=O)c1cccc(S(=O)(=O)N2CCOCC2)c1 | 96.7 |
| COc1ccc(-n2c(Cn3c(=O)sc4ccccc43)nnc2SCC(=O)N2CCOCC2)cc1 | 97 |
| O=C(c1cc(-c2cccc(O)c2)on1)N1CCCCC1 | 103 |
| Cc1ccc(S(=O)(=O)N(C)Cc2nc(-c3ccc(Br)cc3)no2)cc1 | 87.8 |
| O=C(NCc1ccccc1)c1ccc2c(c1)OCCO2 | 101 |
| CCOC(=O)CSc1nnc(Cn2c(=O)sc3ccccc32)n1-c1ccccc1C | 96 |
| CCOC(=O)c1sc2nc(NC(=O)C3CC3)sc2c1C | 82.2 |
| O=C(CCCOc1ccccc1)Nc1cccc(C(=O)O)c1 | 98.6 |
| CN(C)CCNC(=O)c1ccc(CS(=O)(=O)c2c(Cl)cccc2Cl)o1 | 97.6 |
| CCOC(=O)CC1C(=O)NCCN1Cc1cccc(C(F)(F)F)c1 (stereo not given) | 86 |
| CC(=O)c1cccc(NC(=O)c2cc3ccccn3n2)c1 | 95.8 |

| Structure (SMILES) | viability [%] |
| --- | --- |
| Cc1ccc2c(c1)NCC(C(=O)NCc1ccccc1)O2 (stereo not given) | 88.6 |
| CCOC(=O)NCc1ccc(CNC(=O)OCC)cc1 | 90 |
| CC1=C(C#N)C(c2cccnc2)C2=C(CC(C)(C)CC2=O)N1 (stereo not given) | 99.6 |
| CCN1CCN(CCCNC(=O)Cn2cc3c(n2)CCCC3)CC1 | 97.2 |
| CC12CN3CC(C)(CN(C1)C3c1ccc3ccccc3c1O)C2=O (stereo not given) | 100 |
| CCOC(=O)NC(C(F)(F)F)(C(F)(F)F)P(=O)(c1ccccc1)c1ccccc1 | 91.7 |
| O=C(Cn1cc2c(n1)CCCCC2)NCCN1CCOCC1 | 97.3 |
| O=C(COC(=O)c1ccc(S(=O)(=O)NCc2ccco2)cc1)Nc1ccccc1OC(F)F | 93.7 |
| COc1ccc(-c2nnc(SCC(=O)NC(C)c3ccccc3)o2)cc1OC (stereo not given) | 96 |
| C=CCSc1nc2ccccc2c(=O)[nH]1 | 95.2 |
| COCc1cc(C)nc2sc3c(=O)n(Cc4ccco4)nnc3c12 | 90.7 |
| Cc1ccc(S(=O)(=O)N(C)CCCC(=O)N2CCOCC2)cc1 | 96.1 |
| COc1cccc(-n2nnc3c(=O)n(C/C=C/c4ccccc4)cnc32)c1 | 86.9 |
| CCOc1cc(C(=O)Nc2nnc(C)s2)cc(OCC)c1OCC | 97.7 |
| CCC(C)NC(=O)C1CCN(C(=O)c2ccccc2)CC1 (stereo not given) | 98.2 |
| CC(C)c1nnc(NC(=O)c2ccc(S(=O)(=O)N3CCOCC3)cc2)s1 | 99.3 |
| CCOC(=O)c1ccccc1N1C(=O)CSC1=S | 91.1 |
| COC(=O)C1=C(C)NC(=O)CC1c1cc2c(cc1Br)OCO2 (stereo not given) | 94.7 |
| Cc1ccc(C)c(N2CCN(C(=O)CCc3nc4ccccc4[nH]3)CC2)c1 | 90.4 |
| CCN1CCN(CC(=O)Nc2ccc3c(c2)OCO3)C(=O)C1=O | 100 |

Assay: RAM pathway blockade in budding yeast – dse1pr::URA3 reporter, 5-FOA selection, pilot screen (AID 869);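 also: 0% = DMSO wells with no growth and 100% = 10 µM 1-NA-PP1 with full growth; RAM network block rescues cells from 5-FOA so hits raise OD615 growth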
Settings: S. cerevisiae dse1pr::URA3 5-FOA growth, OD615, 2 d; at 10 µM; stronger effect = higher value; strain carries analog-sensitive mutant Cbk1 kinase

| Structure (SMILES) | inhibition [%] |
| --- | --- |
| Cn1cc(SCC(=O)NCC2CCCO2)c2ccccc21 (stereo not given) | 1.21 |
| Cc1nnc(Sc2nc3c(c(=O)[nH]c(=O)n3C)n2Cc2ccccc2)s1 | 1.61 |
| O=C1CCCCCN1Cc1nnc(SCc2nc3ccccc3s2)n1-c1ccccn1 | 1.07 |
| CCCCC(CC)C(=O)NCCCN1CCN(CCCNC(=O)C(CC)CCCC)CC1 (stereo not given) | -0.16 |
| c1csc(Cc2nc(-c3ccc(-n4cccc4)cc3)no2)c1 | 3.12 |
| COCCNC(=O)c1cc(-c2ccc(Cl)c(Cl)c2)on1 | 0.18 |
| COc1ccc(-c2nn(-c3ccccc3)cc2C(=O)O)cc1 | 3.71 |
| Cc1cc(NC(=O)Nc2cccc3ccccc23)no1 | -0.175 |
| O=C(c1ccc2snnc2c1)N1CCCC1 | 1.14 |
| COc1ccccc1NC(=O)c1cccc(S(=O)(=O)N2CCOCC2)c1 | 2.99 |
| COc1ccc(-n2c(Cn3c(=O)sc4ccccc43)nnc2SCC(=O)N2CCOCC2)cc1 | 0.235 |
| O=C(c1cc(-c2cccc(O)c2)on1)N1CCCCC1 | -0.46 |
| Cc1ccc(S(=O)(=O)N(C)Cc2nc(-c3ccc(Br)cc3)no2)cc1 | 2.72 |
| O=C(NCc1ccccc1)c1ccc2c(c1)OCCO2 | 1.48 |
| CCOC(=O)CSc1nnc(Cn2c(=O)sc3ccccc32)n1-c1ccccc1C | 2.26 |
| CCOC(=O)c1sc2nc(NC(=O)C3CC3)sc2c1C | 4.2 |
| O=C(CCCOc1ccccc1)Nc1cccc(C(=O)O)c1 | 2.61 |
| CN(C)CCNC(=O)c1ccc(CS(=O)(=O)c2c(Cl)cccc2Cl)o1 | 2.96 |
| CCOC(=O)CC1C(=O)NCCN1Cc1cccc(C(F)(F)F)c1 (stereo not given) | 1.66 |
| CC(=O)c1cccc(NC(=O)c2cc3ccccn3n2)c1 | 0.705 |

| Structure (SMILES) | inhibition [%] |
| --- | --- |
| Cc1ccc2c(c1)NCC(C(=O)NCc1ccccc1)O2 (stereo not given) | 1.46 |
| CCOC(=O)NCc1ccc(CNC(=O)OCC)cc1 | 0.81 |
| CC1=C(C#N)C(c2cccnc2)C2=C(CC(C)(C)CC2=O)N1 (stereo not given) | 1.09 |
| CCN1CCN(CCCNC(=O)Cn2cc3c(n2)CCCC3)CC1 | 0.945 |
| CC12CN3CC(C)(CN(C1)C3c1ccc3ccccc3c1O)C2=O (stereo not given) | -0.515 |
| CCOC(=O)NC(C(F)(F)F)(C(F)(F)F)P(=O)(c1ccccc1)c1ccccc1 | 0.93 |
| O=C(Cn1cc2c(n1)CCCCC2)NCCN1CCOCC1 | 2 |
| O=C(COC(=O)c1ccc(S(=O)(=O)NCc2ccco2)cc1)Nc1ccccc1OC(F)F | 1.43 |
| COc1ccc(-c2nnc(SCC(=O)NC(C)c3ccccc3)o2)cc1OC (stereo not given) | 1.04 |
| C=CCSc1nc2ccccc2c(=O)[nH]1 | 2.91 |
| COCc1cc(C)nc2sc3c(=O)n(Cc4ccco4)nnc3c12 | 4.2 |
| Cc1ccc(S(=O)(=O)N(C)CCCC(=O)N2CCOCC2)cc1 | 1.17 |
| COc1cccc(-n2nnc3c(=O)n(C/C=C/c4ccccc4)cnc32)c1 | 3.2 |
| CCOc1cc(C(=O)Nc2nnc(C)s2)cc(OCC)c1OCC | 0.43 |
| CCC(C)NC(=O)C1CCN(C(=O)c2ccccc2)CC1 (stereo not given) | 1.18 |
| CC(C)c1nnc(NC(=O)c2ccc(S(=O)(=O)N3CCOCC3)cc2)s1 | 2.56 |
| CCOC(=O)c1ccccc1N1C(=O)CSC1=S | 1.11 |
| COC(=O)C1=C(C)NC(=O)CC1c1cc2c(cc1Br)OCO2 (stereo not given) | 1.42 |
| Cc1ccc(C)c(N2CCN(C(=O)CCc3nc4ccccc4[nH]3)CC2)c1 | -0.165 |
| CCN1CCN(CC(=O)Nc2ccc3c(c2)OCO3)C(=O)C1=O | 0.7 |
